Source: PubChem BioAssay (NCATS)
Inconclusive results are not listed. Values without a mark were called inactive. Calls of active or inactive are those of the source. The call rests on the fitted dose curve; in most records, active means well fitted inhibition curve with a large enough effect; inconclusive means small, poorly fitted or top-dose-only effect; inactive means flat fitted curve, though single readings scatter.

system: HEK293; experiment: Cytotoxic Profiling of Annotated Libraries Using Quantitative High-Throughput Screening (AID 1296008); settings: Five cell lines viability, CellTiter-Glo ATP luminescence, 48-72 h; max response: active compounds read low; further: nearly all actives have a fitted effect of over 60% in size
In short: (§1)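 Compounds were pin-transferred onto cells and incubated 48 or 72 hr at 37 degree Celsius, 95% humidity. CellTiter-Glo was added, plates sat 10 min at room temperature, then ATP-coupled luminescence was imaged as the viability read-out.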
On the % scale 0 is the no-effect control and ±100 the full control effect; potency means the concentration at half of the fitted maximal effect.

**Q.** For `Cc1cc(=O)oc2cc(O[C@@H]3SC[C@@H](O)[C@H](O)[C@H]3O)ccc12`, which max response is on record?
**A.** The max response was -8.77%.

**Q.** `COc1cc(C=O)ccc1O` was tested. Which max response did it give?
**A.** The max response was -1.3%.

**Q.** With `CC(C)(C)c1cc(C=O)cc(C(C)(C)C)c1O` as the compound, how does the max response read?
**A.** Its max response is 3.28%.

**Q.** For `C=CCNc1nc(NCC=C)nc(N2CCN(C(c3ccc(F)cc3)c3ccc(F)cc3)CC2)n1`, which Potency is on record?
**A.** The Potency was 8.41 µM (active).

**Q.** `CCCCC(CC)CNC(=O)CC(C)OC(=O)CCC(=O)O` (stereo not drawn) was tested. Which max response did it give?
**A.** The max response was 1.54%.

**Q.** `Nc1nc(=O)n([C@@H]2O[C@H](CO)[C@@H](O)[C@@H]2F)cc1I` was tested. Which outcome did it give?
**A.** The outcome was “inactive”.

**Q.** For `O=C1CC2(CCCC2)CC(=O)N1CCNCC1COc2ccccc2O1` (stereo not drawn), which outcome is on record?
**A.** Its outcome is “inactive”.

**Q.** `COc1ccc(/C(C)=C/C(=O)O)c(OC)c1` was tested. Which outcome did it give?
**A.** The outcome was “inactive”.

**Q.** Which max response does the source give for `COc1ccc2c(c1)CCCC2=O` here?
**A.** Its max response is -10.4%.

**Q.** `C#Cc1ccc(-c2ccccc2F)cc1` was tested. Which max response did it give?
**A.** The max response was -8.83%.

**Q.** With `C/C(=N/NC(=O)c1ccncc1)C(=O)O` as the compound, how does the max response read?
**A.** Its max response is 2.14%.

**Q.** For `N#CC1(c2ccc(F)cc2)CCC(=O)CC1`, which max response is on record?
**A.** The max response was -11.6%.

**Q.** How did the max response turn out when `O=C(CCCl)NCCc1ccccc1` was run?
**A.** Its max response is -1.92%.

**Q.** For `COC(=O)c1cc(S(N)(=O)=O)ccc1OC`, which max response is on record?
**A.** Its max response is 4.21%.

**Q.** With `Nc1ccc(C(=O)OCC(O)CO)cc1` (stereo not drawn) as the compound, how does the max response read?
**A.** The max response was -11.2%.

**Q.** With `C[N+]1(C)CCC(OC(=O)C(O)(c2ccccc2)C2CCCC2)C1` (stereo not drawn) as the compound, how does the max response read?
**A.** Its max response is -9.88%.

**Q.** Which max response does the source give for `C[C@@H]1CCC[C@H](C)N1CCCC(O)(c1ccccc1)c1ccccn1` (stereo partly drawn) here?
**A.** Its max response is -3.44%.

**Q.** With `Clc1ccc2c(c1)Nc1ccccc1S2` as the compound, how does the max response read?
**A.** The max response was -6.16%.

**Q.** `COc1cc2c(cc1OC)C(=O)CC2` was tested. Which max response did it give?
**A.** Its max response is 3.36%.

**Q.** `COc1ccc2cc(C=O)ccc2c1` was tested. Which max response did it give?
**A.** The max response was 0.484%.

**Q.** For `CCCCCCn1c(=O)c2c(ncn2C)n(C)c1=O`, which max response is on record?
**A.** Its max response is -1.62%.

**Q.** Which max response does the source give for `CCC(=O)O[C@]1(C(=O)COC)[C@@H](C)C[C@H]2[C@@H]3CCC4=CC(=O)C=C[C@]4(C)C3(F)[C@@H](O)C[C@@]21C` (stereo partly drawn) here?
**A.** The max response was -13.2%.

**Q.** `Cc1onc(-c2ccccc2)c1C(=O)Cl` was tested. Which max response did it give?
**A.** Its max response is 0.397%.

**Q.** `CC1(C)O[C@@H]2C[C@H]3[C@@H]4CCC5=CC(=O)C=C[C@]5(C)[C@@]4(F)[C@@H](O)C[C@]3(C)[C@]2(C(=O)CO)O1` was tested. Which max response did it give?
**A.** The max response was -6.9%.

**Q.** For `CC(=O)N(CC(O)CO)c1c(I)c(C(=O)NCCO)c(I)c(C(=O)NCC(O)CO)c1I` (stereo not drawn), which max response is on record?
**A.** Its max response is 2.15%.

**Q.** Which max response does the source give for `CCCOc1ccc2c(c1)CC[C@@H]1[C@@H]2CC[C@]2(C)C(OC)CC[C@@H]12` (stereo partly drawn) here?
**A.** The max response was -6.37%.

**Q.** With `COc1ccc2c(c1)c(CC(=O)OC/C=C(\C)CC/C=C(\C)CCC=C(C)C)c(C)n2C(=O)c1ccc(Cl)cc1` as the compound, how does the max response read?
**A.** The max response was -3.27%.

**Q.** How did the outcome turn out when `O=C(CCOCCOCCOCCOCCC(=O)Nc1c(I)cc(I)c(C(=O)O)c1I)Nc1c(I)cc(I)c(C(=O)O)c1I` was run?
**A.** Its outcome is “inactive”.

**Q.** Which outcome does the source give for `Cc1[nH]cnc1-c1ccc(Cl)cc1` here?
**A.** Its outcome is “inactive”.

**Q.** For `CCN(CC)CC(=O)Oc1ccc(NC(C)=O)cc1`, which outcome is on record?
**A.** The outcome was “inactive”.

**Q.** For `CCCCN(CCCC)C(C(N)=O)c1ccc(OC)cc1` (stereo not drawn), which max response is on record?
**A.** Its max response is -5.09%.

**Q.** `NS(=O)(=O)c1ccc(N2CCCCS2(=O)=O)cc1` was tested. Which outcome did it give?
**A.** Its outcome is “inactive”.

**Q.** Which max response does the source give for `O=C1CC2(CCCC2)CC(=O)N1` here?
**A.** Its max response is 4.63%.

**Q.** How did the Potency turn out when `CC(C)C[C@@H]1[C@H](c2ccccc2)OC(=O)N1CCCN1CCCCCC1` was run?
**A.** The Potency was 23.7 µM (active).

**Q.** How did the Potency turn out when `CCCCCCOC(=O)NC(=N)c1ccc(NCc2nc3cc(C(=O)N(CCC(=O)OCC)c4ccccn4)ccc3n2C)cc1` was run?
**A.** Its Potency is 10.6 µM (active).

**Q.** With `CCCCCC1Nc2cc(C(F)(F)F)c(S(N)(=O)=O)cc2S(=O)(=O)N1` (stereo not drawn) as the compound, how does the max response read?
**A.** The max response was -4.59%.

**Q.** With `O=C(O)CCCC[C@@H]1SC[C@@H]2NC(=O)N[C@@H]21` as the compound, how does the max response read?
**A.** The max response was -6.79%.

**Q.** How did the max response turn out when `CC1(C)O[C@@H]2C[C@H]3[C@@H]4C[C@H](F)C5=CC(=O)C=C[C@]5(C)[C@@]4(F)[C@@H](O)C[C@]3(C)[C@]2(C(=O)CO)O1` was run?
**A.** Its max response is 1.46%.

**Q.** With `CC(=O)N(c1onc(C)c1C)S(=O)(=O)c1ccc(N)cc1` as the compound, how does the max response read?
**A.** The max response was 4.9%.

system: HaCat; experiment: as above; settings: Five cell lines viability, CellTiter-Glo ATP luminescence, 48-72 h; max response: active compounds read low
In short: as §1

**Q.** For `Cc1cc(=O)oc2cc(O[C@@H]3SC[C@@H](O)[C@H](O)[C@H]3O)ccc12`, which max response is on record?
**A.** Its max response is 4.75%.

**Q.** How did the outcome turn out when `COc1cc(C=O)ccc1O` was run?
**A.** The outcome was “inactive”.

**Q.** `CC(C)(C)c1cc(C=O)cc(C(C)(C)C)c1O` was tested. Which outcome did it give?
**A.** The outcome was “inactive”.

**Q.** Which max response does the source give for `C=CCNc1nc(NCC=C)nc(N2CCN(C(c3ccc(F)cc3)c3ccc(F)cc3)CC2)n1` here?
**A.** The max response was 2.53%.

**Q.** With `CCCCC(CC)CNC(=O)CC(C)OC(=O)CCC(=O)O` (stereo not drawn) as the compound, how does the outcome read?
**A.** The outcome was “inactive”.

**Q.** Which max response does the source give for `Nc1nc(=O)n([C@@H]2O[C@H](CO)[C@@H](O)[C@@H]2F)cc1I` here?
**A.** Its max response is 3.07%.

**Q.** `O=C1CC2(CCCC2)CC(=O)N1CCNCC1COc2ccccc2O1` (stereo not drawn) was tested. Which max response did it give?
**A.** The max response was -0.105%.

**Q.** With `COc1ccc(/C(C)=C/C(=O)O)c(OC)c1` as the compound, how does the outcome read?
**A.** The outcome was “inactive”.

**Q.** With `COc1ccc2c(c1)CCCC2=O` as the compound, how does the outcome read?
**A.** The outcome was “inactive”.

**Q.** `C#Cc1ccc(-c2ccccc2F)cc1` was tested. Which max response did it give?
**A.** Its max response is 3.65%.

**Q.** `C/C(=N/NC(=O)c1ccncc1)C(=O)O` was tested. Which outcome did it give?
**A.** Its outcome is “inactive”.

**Q.** For `N#CC1(c2ccc(F)cc2)CCC(=O)CC1`, which outcome is on record?
**A.** The outcome was “inactive”.

**Q.** With `O=C(CCCl)NCCc1ccccc1` as the compound, how does the max response read?
**A.** Its max response is 0.301%.

**Q.** Which outcome does the source give for `COC(=O)c1cc(S(N)(=O)=O)ccc1OC` here?
**A.** Its outcome is “inactive”.

**Q.** `Nc1ccc(C(=O)OCC(O)CO)cc1` (stereo not drawn) was tested. Which max response did it give?
**A.** The max response was -8.17%.

**Q.** Which outcome does the source give for `C[N+]1(C)CCC(OC(=O)C(O)(c2ccccc2)C2CCCC2)C1` (stereo not drawn) here?
**A.** Its outcome is “inactive”.

**Q.** How did the outcome turn out when `C[C@@H]1CCC[C@H](C)N1CCCC(O)(c1ccccc1)c1ccccn1` (stereo partly drawn) was run?
**A.** Its outcome is “inactive”.

**Q.** `Clc1ccc2c(c1)Nc1ccccc1S2` was tested. Which max response did it give?
**A.** Its max response is -13.4%.

**Q.** With `COc1cc2c(cc1OC)C(=O)CC2` as the compound, how does the outcome read?
**A.** Its outcome is “inactive”.

**Q.** `COc1ccc2cc(C=O)ccc2c1` was tested. Which outcome did it give?
**A.** The outcome was “inactive”.

**Q.** How did the outcome turn out when `CCCCCCn1c(=O)c2c(ncn2C)n(C)c1=O` was run?
**A.** Its outcome is “inactive”.

**Q.** For `CCC(=O)O[C@]1(C(=O)COC)[C@@H](C)C[C@H]2[C@@H]3CCC4=CC(=O)C=C[C@]4(C)C3(F)[C@@H](O)C[C@@]21C` (stereo partly drawn), which outcome is on record?
**A.** The outcome was “inactive”.

**Q.** With `Cc1onc(-c2ccccc2)c1C(=O)Cl` as the compound, how does the outcome read?
**A.** The outcome was “inactive”.

**Q.** How did the max response turn out when `CC1(C)O[C@@H]2C[C@H]3[C@@H]4CCC5=CC(=O)C=C[C@]5(C)[C@@]4(F)[C@@H](O)C[C@]3(C)[C@]2(C(=O)CO)O1` was run?
**A.** The max response was -7.17%.

**Q.** Which outcome does the source give for `CC(=O)N(CC(O)CO)c1c(I)c(C(=O)NCCO)c(I)c(C(=O)NCC(O)CO)c1I` (stereo not drawn) here?
**A.** The outcome was “inactive”.

**Q.** How did the max response turn out when `CCCOc1ccc2c(c1)CC[C@@H]1[C@@H]2CC[C@]2(C)C(OC)CC[C@@H]12` (stereo partly drawn) was run?
**A.** The max response was 2.29%.

**Q.** For `COc1ccc2c(c1)c(CC(=O)OC/C=C(\C)CC/C=C(\C)CCC=C(C)C)c(C)n2C(=O)c1ccc(Cl)cc1`, which outcome is on record?
**A.** Its outcome is “inactive”.

**Q.** How did the outcome turn out when `O=C(CCOCCOCCOCCOCCC(=O)Nc1c(I)cc(I)c(C(=O)O)c1I)Nc1c(I)cc(I)c(C(=O)O)c1I` was run?
**A.** The outcome was “inactive”.

**Q.** With `Cc1[nH]cnc1-c1ccc(Cl)cc1` as the compound, how does the max response read?
**A.** The max response was -6.75%.

**Q.** How did the outcome turn out when `CCN(CC)CC(=O)Oc1ccc(NC(C)=O)cc1` was run?
**A.** The outcome was “inactive”.

**Q.** With `CCCCN(CCCC)C(C(N)=O)c1ccc(OC)cc1` (stereo not drawn) as the compound, how does the max response read?
**A.** The max response was 2.19%.

**Q.** For `NS(=O)(=O)c1ccc(N2CCCCS2(=O)=O)cc1`, which outcome is on record?
**A.** The outcome was “inactive”.

**Q.** How did the outcome turn out when `O=C1CC2(CCCC2)CC(=O)N1` was run?
**A.** Its outcome is “inactive”.

**Q.** Which max response does the source give for `CC(C)C[C@@H]1[C@H](c2ccccc2)OC(=O)N1CCCN1CCCCCC1` here?
**A.** Its max response is -13.9%.

**Q.** Which outcome does the source give for `CCCCCCOC(=O)NC(=N)c1ccc(NCc2nc3cc(C(=O)N(CCC(=O)OCC)c4ccccn4)ccc3n2C)cc1` here?
**A.** The outcome was “inactive”.

**Q.** How did the max response turn out when `CCCCCC1Nc2cc(C(F)(F)F)c(S(N)(=O)=O)cc2S(=O)(=O)N1` (stereo not drawn) was run?
**A.** Its max response is -13.3%.

**Q.** How did the max response turn out when `O=C(O)CCCC[C@@H]1SC[C@@H]2NC(=O)N[C@@H]21` was run?
**A.** Its max response is 4.46%.

**Q.** With `CC1(C)O[C@@H]2C[C@H]3[C@@H]4C[C@H](F)C5=CC(=O)C=C[C@]5(C)[C@@]4(F)[C@@H](O)C[C@]3(C)[C@]2(C(=O)CO)O1` as the compound, how does the max response read?
**A.** The max response was 1.62%.

**Q.** With `CC(=O)N(c1onc(C)c1C)S(=O)(=O)c1ccc(N)cc1` as the compound, how does the outcome read?
**A.** Its outcome is “inactive”.
